Laboratory results from the supplement of paper PMC3545927.
The other results are listed elsewhere or left out. The true hit rate is not given.

B1: HC2501 (peptide)
chain: CASNPCSAHLAGNASASA
B2: FS-779 (peptide)
chain: CAGDNRHLRSAGNASASA
B3: FS-1413 (peptide)
chain: CASLERHLRSAGNASASA
B4: FS-1536 (peptide)
chain: CAIRFRHLRSAGNASASA
B5: FS-1548 (peptide)
chain: CANTARQRRAAGNASASA
B6: FS-636 (peptide)
chain: CAYRARLSRGAGNASASA
B7: FS-1295 (peptide)
chain: CAYRARQRRAAGNASASA
B8: HC1909 (peptide)
chain: CATTPCSGYWAGNASASA
B9: HC517 (peptide)
chain: CAAIKWEYVVAGNASASA
B10: HC988 (peptide)
chain: CAVVTSTWVLAGNASASA
B11: HC304 (peptide)
chain: CAVGQLFTFSAGNASASA
B12: FS-1625 (peptide)
chain: CADVSRNARHAGNASASA
B13: HC354 (peptide)
chain: CAVTGGSAGHAGNASASA
B14: HC2035 (peptide)
chain: CAVVHCSMSYAGNASASA
B15: FS-1431 (peptide)
chain: CAVMHRVARHAGNASASA
B16: HC1233 (peptide)
chain: CAVSFRVGLHAGNASASA
B17: FS-965 (peptide)
chain: CAVGQRQARHAGNASASA
B18: FS-107 (peptide)
chain: CAVVHRFARHAGNASASA
B19: HC2255 (peptide)
chain: CAEVVTSTWHAGNASASA
B20: HC992 (peptide)
chain: CAVGGVLAALAGNASASA
B21: HC653 (peptide)
chain: CATWGADTAAAGNASASA
B22: HC471 (peptide)
chain: CATINYTIFKAGNASASA
B23: HC1094 (peptide)
chain: CAKIMSGEVPAGNASASA
B24: HC275 (peptide)
chain: CACVREGNASAGNASASA
B25: FS-1379 (peptide)
chain: CAPCERKGRSAGNASASA
B26: FS-1290 (peptide)
chain: CATGRRKGRSAGNASASA
B27: HC906 (peptide)
chain: CATGRGKPGIAGNASASA
B28: HC414 (peptide)
chain: CAYCFTPSPVAGNASASA
B29: HC2469 (peptide)
chain: CAYTPCSAHLAGNASASA
B30: HC1583 (peptide)
chain: CALMTHFFSVAGNASASA
B31: HC1639 (peptide)
chain: CATPIAAAGQAGNASASA
B32: FS-1727 (peptide)
chain: CARKKRAAGQAGNASASA
B33: FS-1904 (peptide)
chain: CARKMRDDERAGNASASA
B34: HC1791 (peptide)
chain: CADEMEECSQAGNASASA
B35: HC1797 (peptide)
chain: CASEMEECSQAGNASASA
B36: FS-2692 (peptide)
chain: CARKKRFAKQAGNASASA
B37: FS-3257 (peptide)
chain: CARKKRWAERAGNASASA
B38: HC1785 (peptide)
chain: CALEMEECSQAGNASASA
B39: FS-1857 (peptide)
chain: CARKKRLEEQAGNASASA
B40: HC1658 (peptide)
chain: CACLLLLAAGAGNASASA
B41: HC2120 (peptide)
chain: CACDVVCCSMAGNASASA
B42: HC1941 (peptide)
chain: CATTPCSGSNAGNASASA
B43: HC161 (peptide)
chain: CAMSTNPKPQAGNASASA

Target: furin, P09958
Experiment: furin cleavage Z-score vs untreated control; higher = more cleavage, active = 3.5 or more, inactive = 1 or less, 8 variable residues between constant flanks
Procedure, shortened: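 To give the cleavage Z-score, log read counts were set against furin-free reactions, lowess-adjusted and scaled by median absolute deviation. These counts came from PCR adapter-tagged, sequenced DNA released when purified furin cut 8-mer peptides fused to a cDNA oligonucleotide and held on magnetic beads by their N-terminus. Digests were 0.01 ml, 1:10 enzyme:substrate, in 50 mM HEPES pH 7.5 with CaCl2 and NaCl, for 7.5, 15 or 30 min.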

furin, P09958, sequence (P09958 whole entry): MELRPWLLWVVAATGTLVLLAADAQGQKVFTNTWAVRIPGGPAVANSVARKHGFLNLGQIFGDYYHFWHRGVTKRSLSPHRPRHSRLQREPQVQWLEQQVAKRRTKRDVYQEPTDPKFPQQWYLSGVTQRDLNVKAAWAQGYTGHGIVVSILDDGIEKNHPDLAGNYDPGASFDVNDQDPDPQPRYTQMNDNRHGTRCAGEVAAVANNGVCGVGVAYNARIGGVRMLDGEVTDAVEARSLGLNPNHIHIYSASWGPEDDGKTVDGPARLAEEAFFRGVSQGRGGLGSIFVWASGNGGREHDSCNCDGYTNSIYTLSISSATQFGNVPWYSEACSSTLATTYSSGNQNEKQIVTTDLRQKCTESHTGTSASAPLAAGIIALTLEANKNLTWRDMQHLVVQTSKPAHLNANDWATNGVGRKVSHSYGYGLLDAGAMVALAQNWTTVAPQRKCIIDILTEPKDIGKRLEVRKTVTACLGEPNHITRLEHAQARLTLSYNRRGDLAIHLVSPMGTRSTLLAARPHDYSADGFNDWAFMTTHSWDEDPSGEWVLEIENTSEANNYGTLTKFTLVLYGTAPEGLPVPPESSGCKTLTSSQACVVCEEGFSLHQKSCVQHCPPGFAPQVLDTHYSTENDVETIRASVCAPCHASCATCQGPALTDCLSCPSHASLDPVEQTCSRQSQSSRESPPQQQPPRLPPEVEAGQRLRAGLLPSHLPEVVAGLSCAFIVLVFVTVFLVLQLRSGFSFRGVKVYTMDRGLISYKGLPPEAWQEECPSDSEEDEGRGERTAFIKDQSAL

Sequence | furin cleavage Z-score (7.5 min) | furin cleavage Z-score (15 min) | furin cleavage Z-score (30 min)
B1 | 0.199 (inactive) | 0.64 (inactive) | 0.644 (inactive)
B2 | 0.602 (inactive) | 0.112 (inactive) | -0.651 (inactive)
B3 | 3.94 (active) | 4.91 (active) | 3.46
B4 | 2.94 | 3.49 | 3.84 (active)
B5 | 10.2 (active) | 11.6 (active) | 8.92 (active)
B6 | 0.776 (inactive) | 2.55 | 2.96
B7 | 6.02 (active) | 5.59 (active) | 4.76 (active)
B8 | 0.299 (inactive) | 1.62 | -0.123 (inactive)
B9 | -0.197 (inactive) | -3.37 (inactive) | -0.457 (inactive)
B10 | -0.433 (inactive) | -1.05 (inactive) | -0.901 (inactive)
B11 | 0.324 (inactive) | -1.01 (inactive) | -1.31 (inactive)
B12 | 3.37 | 3.82 (active) | 3.7 (active)
B13 | 0.0621 (inactive) | -1.5 (inactive) | -0.849 (inactive)
B14 | -0.95 (inactive) | -0.538 (inactive) | -0.331 (inactive)
B15 | 10.4 (active) | 9.27 (active) | 9.21 (active)
B16 | -0.575 (inactive) | 0.122 (inactive) | 1
B17 | 4.69 (active) | 5.78 (active) | 5.69 (active)
B18 | 10.1 (active) | 9.64 (active) | 8.96 (active)
B19 | 1.36 | -3.35 (inactive) | 0.0251 (inactive)
B20 | -0.486 (inactive) | -0.617 (inactive) | -1.61 (inactive)
B21 | -1.68 (inactive) | -0.657 (inactive) | 0.025 (inactive)
B22 | -0.464 (inactive) | -1.13 (inactive) | -1.75 (inactive)

Sequence | furin cleavage Z-score (7.5 min) | furin cleavage Z-score (15 min) | furin cleavage Z-score (30 min)
B23 | 0.645 (inactive) | -1.21 (inactive) | -1.34 (inactive)
B24 | -1.21 (inactive) | -1.14 (inactive) | -0.496 (inactive)
B25 | 5.38 (active) | 8.32 (active) | 6.45 (active)
B26 | 10.3 (active) | 12.1 (active) | 8.69 (active)
B27 | -0.769 (inactive) | 0.329 (inactive) | 1.63
B28 | -0.826 (inactive) | -2.21 (inactive) | -2.26 (inactive)
B29 | -1.25 (inactive) | -1.32 (inactive) | -1.27 (inactive)
B30 | -2.19 (inactive) | -1.38 (inactive) | -1.85 (inactive)
B31 | -1.29 (inactive) | -1.26 (inactive) | -1.59 (inactive)
B32 | 10.8 (active) | 11.8 (active) | 8.92 (active)
B33 | 0.00727 (inactive) | -0.39 (inactive) | -1.4 (inactive)
B34 | 6.21 (active) | -2.13 (inactive) | -5.81 (inactive)
B35 | 1.23 | -0.566 (inactive) | 0.242 (inactive)
B36 | 5.98 (active) | 8.51 (active) | 8.88 (active)
B37 | 8.39 (active) | 10.8 (active) | 10.8 (active)
B38 | 0.133 (inactive) | 0.777 (inactive) | -0.27 (inactive)
B39 | -0.193 (inactive) | 1.1 | 0.0714 (inactive)
B40 | -0.897 (inactive) | -1.64 (inactive) | -0.912 (inactive)
B41 | -0.0436 (inactive) | -0.677 (inactive) | -0.296 (inactive)
B42 | -1.17 (inactive) | -0.013 (inactive) | -0.852 (inactive)
B43 | 0.554 (inactive) | -0.264 (inactive) | -0.709 (inactive)
